Results as given in PubChem BioAssay (NCI).
About 79,000 compounds went through this panel and 15% of them were active in at least one assay; those are over-represented in the sample as a whole. Activity calls are given as the source filed them. Cut-off read from the data, not from the text of the source: active = growth inhibition above about 70%; inactive = the rest.

Key:
[1] = NCI Yeast Anticancer Drug Screen. Data for the rad50 strain (AID 155);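 note: 0% = growth of vehicle-only cultures of the same strain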; conditions: S. cerevisiae rad50 strain growth inhibition, stronger effect = higher value
Procedure, shortened: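 Vehicle-treated cultures provide the reference for the growth inhibition reported for compound-exposed, repair-deficient yeast.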

[2] = NCI Yeast Anticancer Drug Screen. Data for the mec2-1 strain (AID 157); conditions: S. cerevisiae mec2-1 strain, stronger effect = higher value
Procedure, shortened: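 Cells of the genetically defined mec2-1 yeast strain are incubated with test compound. Inhibition of growth is calculated against vehicle-treated controls.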

[3] = NCI Yeast Anticancer Drug Screen. Data for the sgs1 mgt1 strain (AID 161);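 note: 0% = growth of cultures given vehicle only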; conditions: S. cerevisiae sgs1 mgt1 strain, stronger effect = higher value
Procedure, shortened: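 Mutant yeast exposed to compound; growth scored against vehicle-only wells.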

[4] = NCI Yeast Anticancer Drug Screen. Data for the cln2 rad14 strain (AID 165);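 note: 0% = growth equal to vehicle treated cultures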; conditions: S. cerevisiae cln2 rad14 strain, stronger effect = higher value
Procedure, shortened: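 The screen exposed genetically defined yeast (cln2 rad14) to test compounds and scored growth inhibition relative to vehicle-treated controls.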

[5] = NCI Yeast Anticancer Drug Screen. Data for the bub3 strain (AID 167); conditions: S. cerevisiae bub3 mutant strain, stronger effect = higher value
Procedure, shortened: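 Mutant yeast screening strain plus compound; vehicle-treated cultures serve as the 0% inhibition reference.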

[6] = NCI Yeast Anticancer Drug Screen. Data for the mlh1 rad18 strain (AID 175); conditions: S. cerevisiae mlh1 rad18 strain growth inhibition, stronger effect = higher value
Procedure, shortened: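 Compound-treated yeast growth, normalised to vehicle controls. Strain bears defined DNA repair mutations.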

[7] = at 5.0 µM (retest, dose inferred, filed as 0.5)
[8] = at 50.0 µM (retest, dose inferred, filed as 5.0)

Measured: growth inhibition

CCOc1ccccc1C(=O)Oc1cccc(C)c1
inactive: [1]; [7] -7% | [1]; [8] -1% | [1]; at 50.0 µM 1.95% | [2]; [7] -8% | [2]; [8] -18% | [2]; at 50.0 µM -9.75% | [3]; [7] -2% | [3]; [8] 12% | [3]; at 50.0 µM 5.55% | [4]; [7] -21% | [4]; [8] 32% | [4]; at 50.0 µM -5.2% | [5]; [7] 6% | [5]; [8] -6% | [5]; at 50.0 µM 11.8% | [6]; [7] -19% | [6]; [8] 17% | [6]; at 50.0 µM 18.9%

O=C(Nc1ccccc1)OC1CCCC1
inactive: [1]; [7] 19% | [2]; [7] 11% | [2]; at 50.0 µM 11.8% | [3]; [7] 12% | [4]; [7] 8% | [4]; [8] 28% | [4]; at 50.0 µM -3.85% | [5]; [7] 6% | [5]; at 50.0 µM 50.1% | [6]; [7] 12%
active: [1]; [8] 94% | [1]; at 50.0 µM 85.5% | [2]; [8] 88% | [3]; [8] 92% | [3]; at 50.0 µM 81.2% | [5]; [8] 90% | [6]; [8] 94% | [6]; at 50.0 µM 82.8%

CC1(C)CC(N(C(=O)/C=C/c2ccc([N+](=O)[O-])o2)C2CCCCC2)CC(C)(C)N1
inactive: [1]; [7] -5% | [1]; at 50.0 µM 5.6% | [2]; [7] -3% | [2]; at 50.0 µM 13.9% | [3]; [7] -2% | [3]; at 50.0 µM 40.2% | [4]; [7] -6% | [4]; at 50.0 µM 25.1% | [5]; [7] -4% | [5]; at 50.0 µM 7.95% | [6]; [7] -1%
active: [1]; [8] 97% | [2]; [8] 98% | [3]; [8] 99% | [4]; [8] 97% | [5]; [8] 99% | [6]; [8] 97% | [6]; at 50.0 µM 85%

Cc1cc(O)c(C(=O)/C=C/c2ccnc3ccccc23)c(=O)o1
inactive: [1]; [7] -7% | [1]; [8] 5% | [1]; at 50.0 µM -9.7% | [2]; [7] -17% | [2]; [8] -1% | [2]; at 50.0 µM -6.65% | [3]; [7] 6% | [3]; [8] 20% | [3]; at 50.0 µM -2% | [4]; [7] 11% | [4]; [8] 8% | [4]; at 50.0 µM -13.4% | [5]; [7] 22% | [5]; [8] 8% | [5]; at 50.0 µM -4.8% | [6]; [7] 15% | [6]; [8] 8% | [6]; at 50.0 µM -23.2%

O=C1/C(=C/c2ccccc2)CCC/C1=C\c1ccc(O)c(CN2CCCCC2)c1
inactive: [1]; [7] 25% | [1]; [8] 42% | [1]; at 50.0 µM -4.05% | [2]; [7] 16% | [2]; [8] 27% | [2]; at 50.0 µM 1.95% | [3]; [7] 26% | [3]; [8] 47% | [4]; [7] 18% | [4]; [8] 12% | [5]; [7] 21% | [5]; [8] 32% | [6]; [7] 25% | [6]; [8] 44%
active: [3]; at 50.0 µM 88.8% | [4]; at 50.0 µM 74.9% | [5]; at 50.0 µM 82.2% | [6]; at 50.0 µM 90.8%

COc1ccccc1/C=C1\Sc2scc(-c3ccc(O)c(O)c3)[n+]2C1=O
inactive: [1]; [7] -5% | [2]; [7] -8% | [3]; [7] -11% | [4]; [7] -7% | [5]; [7] -14% | [6]; [7] 7%
active: [1]; [8] 99% | [1]; at 50.0 µM 98.9% | [2]; [8] 99% | [2]; at 50.0 µM 98.9% | [3]; [8] 99% | [3]; at 50.0 µM 99.3% | [4]; [8] 99% | [4]; at 50.0 µM 97.2% | [5]; [8] 99% | [5]; at 50.0 µM 98.8% | [6]; [8] 99% | [6]; at 50.0 µM 99%

ClCc1nc2ccccc2c2ccccc12
inactive: [1]; [7] 15% | [1]; [8] 50% | [2]; [7] 22% | [2]; [8] 26% | [2]; at 50.0 µM 20.8% | [3]; [7] 7% | [3]; [8] 21% | [3]; at 50.0 µM 55.9% | [4]; [7] 10% | [4]; [8] 13% | [4]; at 50.0 µM -28.2% | [5]; [7] 20% | [5]; [8] 67% | [5]; at 50.0 µM 61.1% | [6]; [7] 12% | [6]; [8] 43%
active: [1]; at 50.0 µM 73.8% | [6]; at 50.0 µM 83.5%

COc1cccc(NC(=S)NC(Cc2ccccc2)c2ccccc2)c1 (configuration not stated)
active: [1]; [8] 88% | [1]; at 50.0 µM 80.2% | [2]; [8] 88% | [2]; at 50.0 µM 74.1% | [3]; [8] 90% | [3]; at 50.0 µM 83.9% | [4]; [8] 88% | [4]; at 50.0 µM 70% | [5]; [8] 90% | [5]; at 50.0 µM 77.2% | [6]; [8] 88% | [6]; at 50.0 µM 72.4%
inactive: [1]; [7] -7% | [2]; [7] -10% | [3]; [7] -7% | [4]; [7] 19% | [5]; [7] -2% | [6]; [7] -7%

Cc1ccc(CN2CC(=O)N3Cc4ccccc4CN3C(=O)C2)cc1
inactive: [1]; [7] -1% | [1]; [8] -3% | [1]; at 50.0 µM -3.95% | [2]; [7] -6% | [2]; [8] -15% | [2]; at 50.0 µM 6.6% | [3]; [7] 4% | [3]; [8] 4% | [3]; at 50.0 µM 10.4% | [4]; [7] 0% | [4]; [8] -3% | [4]; at 50.0 µM -8.8% | [5]; [7] 5% | [5]; [8] 30% | [6]; [7] -5% | [6]; [8] -2% | [6]; at 50.0 µM -20.2%
active: [5]; at 50.0 µM 83.4%
